ssDAF12 agonist – S. stercoralis DAF-12 activation, primary screen. HEK293 ssDAF-12/GRIP1 lit1-tk-luc reporter, luminescence; % of 3 µM dafachronic acid response. actives 1% (n = 370,000). activation, % at 6.8 µM;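 active = activation above the mean over all tested compounds plus 3 SD, cut at about 0.9% in these data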;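 note: 0% = DMSO-only wells and 100% = 3 µM delta7-dafachronic acid wells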
hcDAF12 agonist – activators of H. contortus DAF-12 nuclear receptor | actives 1.4% (n = 370,000) | HEK293 hcDAF-12 lit1-tk-luc reporter, luminescence; 0% DMSO, 100% Δ7-dafachronic acid | activation, % at 6.8 µM;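 active = activation above the mean of all tested compounds plus 3 SD, cut at about 5.5% in these data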;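 note: 100% = response to 3 µM Δ7-dafachronic acid high control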
DAX1 inh-1 – inhibits human nuclear receptor DAX1 | P51843 | HEK293 Gal4-DAX1 luciferase reporter, luminescence | inhibition, % at 6.75 µM | actives 0.99% (n = 340,000) | AID 504766;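 active = inhibition above the mean over all tested compounds plus 3 SD, cut at about 4.2% in these data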;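 note: 0% = DAX1-transfected cells with DMSO and 100% = empty-vector control cells with DMSO; inhibition shows as a rise in luminescence from relieved DAX1 repression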
Target sequence (P51843 207-470 limits assumed): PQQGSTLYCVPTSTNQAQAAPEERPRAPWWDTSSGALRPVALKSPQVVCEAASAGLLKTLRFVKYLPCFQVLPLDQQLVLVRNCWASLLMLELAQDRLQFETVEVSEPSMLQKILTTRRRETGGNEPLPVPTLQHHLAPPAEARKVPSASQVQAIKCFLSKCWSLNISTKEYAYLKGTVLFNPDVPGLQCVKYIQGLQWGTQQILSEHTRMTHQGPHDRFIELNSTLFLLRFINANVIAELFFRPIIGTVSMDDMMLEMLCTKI
hgDAF12 agonist – agonists of H. glycines DAF-12 nuclear receptor. HEK293 GAL4-hgDAF12 UAS-luciferase reporter, agonist luminescence; normalized to butyrate control. activation, % at 6.8 µM. actives 1.8% (n = 370,000);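 active = activation above a cutoff set at the mean of all screened compounds plus 3 SD, cut at about 10% in these data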;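 note: 0% = DMSO wells and 100% = sodium butyrate wells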
DAX1 inh-2 – blocks DAX1 repression of SF-1 activated StAR promoter. HEK293T StAR-luciferase reporter, SF-1/DAX-1 repression relief. inhibition, % at 6.8 µM. actives 1.1% (n = 370,000);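 active = inhibition above the mean over all tested compounds plus 3 SD, cut at about 3.6% in these data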;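 note: 0% = DAX-1 cells with DMSO and 100% = cells lacking DAX-1 with DMSO; higher inhibition means more luminescence from relief of DAX-1 repression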
* hit, by the source's call; / = not tested or not shown. In the library only some 4.1% were active in any assay of this set; here they are far more common.

SMILES | ssDAF12 agonist | hcDAF12 agonist | DAX1 inh-1 | hgDAF12 agonist | DAX1 inh-2
CCOc1ccc2oc(C(=O)Nc3ccc4c(c3)OCO4)c(C)c2c1 | -0.1 | 2.6 | 0.4 | 11.1* | 1.2
CCC(NC(=O)c1cc(COc2ccc(Cl)cc2OC)on1)c1ccncc1 (stereo unspecified) | -0.2 | 0.8 | 0.6 | 11.6* | -0.9
N#CCCN(Cc1cccnc1)C(=S)Nc1ccccc1Cl | -0.5 | 0.8 | -1.0 | -2.4 | 0.0
COc1ccc(N2C(=O)c3[nH]nc(-c4ccccc4)c3C2c2ccc(Br)cc2)cc1 (stereo unspecified) | -0.6 | 0.0 | / | -2.0 | 0.5
CCn1cc(CNC(=O)c2ccc3nc(Cc4ccccc4F)oc3c2)cn1 | -1.1 | -0.9 | -1.4 | 0.0 | -1.0
CCCC1CCC2(CC1)CCC2OC(=O)Nc1cc(C)cc(C)c1 (stereo unspecified) | -1.6 | 1.3 | / | -0.6 | /
O=C(NCCCN1CCOCC1)c1ccc(Cl)cc1[N+](=O)[O-] | -1.4 | -0.4 | 4.6* | -0.2 | -0.1
COc1ccc(C(=O)OCCc2ccc(O)cc2)cc1 | -0.1 | 3.1 | 2.2 | 11.9* | 1.0
CC(OC(=O)c1ccc(S(=O)(=O)N2CCCCC2)cc1)C(=O)Nc1ccc(C(N)=O)cc1 (stereo unspecified) | -1.4 | -0.6 | -0.9 | 3.4 | 0.5
Cc1ccc2nc(-c3ccncc3)c(NC3CCCC3)n2c1 | -0.8 | -1.3 | 5.0* | 0.6 | -1.0
CCn1c(CC(=O)Nc2ccc(F)cc2)nnc1SCC(=O)NC1CCCC1 | -1.3 | 0.6 | 4.8* | -1.6 | 0.0
CCCCCNC(=O)C(c1cc2ccccc2o1)n1c(=O)c(-c2cc3ccccc3[nH]2)nc2ccccc21 (stereo unspecified) | -0.2 | 5.6* | / | 4.9 | 0.4
CN1c2ccccc2Oc2nnc(N3CCN(Cc4ccccc4)CC3)cc21 | -1.7 | -0.8 | -2.6 | 10.4* | 0.2
CCN(C(=O)CSc1ncccc1C(=O)Oc1cccc([N+](=O)[O-])c1)c1cccc(C)c1 | -1.1 | -2.8 | -0.5 | -2.8 | 0.2
Fc1ccc(-c2n[nH]c(=S)n2N=Cc2ccc(OCc3ccccc3)cc2)cc1 | -1.3 | -0.7 | / | 4.0 | -0.1
CCOc1ccc(N(CC(=O)NC(C)(C)C)S(=O)(=O)c2c(C)noc2C)cc1 | -0.9 | -0.1 | 6.8* | 1.1 | -0.5
C(=N\Nc1nc(N2CCCCC2)nc(N2CCCCC2)n1)/c1c[nH]c2ccccc12 | 1.1* | 3.5 | -1.4 | 2.3 | -0.8
CN(C)c1nc(N/N=C/c2c[nH]c3ccccc23)nc(N2CCOCC2)n1 | 1.2* | 2.8 | 2.8 | -0.9 | -0.1
COc1ccc(S[C@]2(C(=O)NCCc3ccccc3)CC(=O)N[C@@H]2c2ccc(OC)cc2)cc1 | -1.8 | -2.5 | / | -3.5 | -0.3
COc1ccc(S[C@]2(C(=O)NC3CC3)CC(=O)N[C@@H]2c2ccc(OC)cc2)cc1 | -1.0 | 0.3 | / | 3.0 | -0.1
O=C(Oc1cccc(-c2cnc3ccccc3n2)c1)c1ccco1 | 0.7 | 6.5* | 3.3 | 10.3 | 2.2
COC(=O)c1ccccc1NC(=O)Nc1cc(C(C)(C)C)on1 | -0.3 | 0.2 | 1.3 | 4.9 | 2.9
COc1cccc(CNC(=O)[C@H]2CCCN2C(=O)[C@H]2CCCN2C(=O)c2ccc(C)c(C)c2)c1 | -0.7 | -2.3 | / | -0.4 | -2.4
Cc1oncc1C(=O)Nc1ccc2ccccc2c1 | 0.0 | 3.1 | 0.0 | 8.9 | 3.8*
O=C(COC(=O)Cn1cnc2ccccc2c1=O)Nc1ccc(Cl)c(C(F)(F)F)c1 | 1.5* | -1.2 | 0.7 | -3.2 | -0.1
SMILES | ssDAF12 agonist | hcDAF12 agonist | DAX1 inh-1 | hgDAF12 agonist | DAX1 inh-2
COc1ccccc1NC(=O)c1ccc2[nH]c(C)c(C)c2c1 | -0.4 | 3.3 | 2.5 | 10.5* | 1.0
CCOC(=O)c1cnn2c(C)cc(-c3ccc(F)cc3)nc12 | 0.2 | 2.2 | 1.3 | 11.9* | 2.9
COC(=O)CN1C(=O)N(c2ccccc2)C(N(O)C(=O)Nc2ccccc2)C1(C)C (stereo unspecified) | -0.8 | -1.1 | 4.6* | 1.8 | 0.0
CNC(=O)c1ncnnc1N(C)C(=O)NCc1ccccc1 | -0.9 | -0.2 | 9.6* | 0.3 | -0.2
CC1CCC(NC(=O)C2c3ccccc3C(=O)N2CCCN2CCOCC2)CC1 (stereo unspecified) | 1.0* | -0.9 | 4.7* | -1.6 | -0.6
C(#Cc1ccccc1)Cn1nnc2ccccc21 | -0.9 | 0.1 | 1.4 | 3.5 | 1.2
O=C(CCN1C(=O)/C(=C/c2ccc(F)cc2)SC1=S)NNC(=O)c1cccnc1 | -1.0 | -1.3 | 4.3* | 2.2 | 0.5
NC(=O)c1cccc(C(N)=O)n1 | -1.8 | -0.9 | 6.1* | 1.5 | -0.2
O=C(NCCc1ccccc1)OCc1cn(-c2cccc(C(F)(F)F)c2)nn1 | -1.4 | -1.5 | / | -0.3 | 0.0
COc1ccc2c(c1)O/C(=C\c1sccc1C)C2=O | -1.0 | 2.1 | 0.0 | 11.3* | 0.1
Clc1ccc(OCc2noc(-c3ccsc3)n2)c(Cl)c1 | -0.5 | 1.6 | 8.3* | 10.6* | 2.3
CCOC(=O)c1cc2c(nc1N)CCCC2 | -1.8 | -1.1 | 0.7 | 0.1 | -0.1
O=C(/C=C/c1ccccc1)NC(=O)c1ccccc1O | -0.3 | 2.2 | 3.0 | 11.6* | 1.6
COC(CNC(=O)[C@H](Cc1c[nH]c2ccccc12)NC1(C(=O)NCc2ccccc2)CCCCC1)OC | -1.5 | -1.7 | / | -3.9 | /
CCCCOC(=O)c1nnc(-c2ccccc2)o1 | -1.8 | 0.0 | 5.1* | -1.7 | -0.2
COc1ccc(CN2CCC(CNC(=O)Nc3ccc(Cl)cc3)CC2)cc1 | -1.0 | -1.5 | / | 7.6 | 0.6
O=C(NCc1ccccc1)c1cc(-c2cccs2)on1 | -0.9 | 1.2 | 1.9 | 5.3 | 1.3
CC(=O)c1ccc(NC(=O)C2Cc3ccccc3CN2C(=O)c2ccccc2)cc1 (stereo unspecified) | -0.4 | 6.0* | -0.6 | 3.0 | 0.0
COC(=O)C1=C(C)N(Cc2ccc(C(F)(F)F)cc2)C(=NCc2ccccc2)NC1c1ccc(C(F)(F)F)cc1 (stereo unspecified) | -1.1 | 1.6 | / | 1.7 | 0.6
CC(=O)c1ccc(N2CCN(S(=O)(=O)c3ccc4c(c3)CCC(=O)N4)CC2)cc1 | -1.2 | -1.4 | / | 0.5 | -0.7
O=C1CC(c2ccccc2)=NO1 | -1.5 | 0.5 | 1.0 | -1.2 | 0.1
OC[C@H]1O[C@@H](c2nc(-c3cccc4ccccc34)no2)[C@H](O)[C@@H]1O | -0.5 | 0.9 | / | 12.8* | 1.2
COc1ccc(NC(=O)COC(=O)c2ccc(Cl)c(S(N)(=O)=O)c2)c([N+](=O)[O-])c1 | -1.3 | 0.4 | 5.0* | -4.5 | 1.6
CCC(C)c1ccc(NC(=O)C2CC3CCC2C3)cc1 (stereo unspecified) | -1.3 | 0.7 | 4.7* | 7.0 | 1.1
COC(=O)[C@]12C[C@H](CC(=O)NCCC(C)C)C(=O)N(Cc3ccc4c(c3)OCO4)C1=C[C@H](C(C)C)O[C@@H]2C1CC1 | -1.0 | -1.0 | / | 0.5 | -1.0
Cc1nc(C)n(CC(=O)N2CCCC(C(=O)c3cccc4ccccc34)C2)n1 (stereo unspecified) | -0.1 | 1.2 | -0.4 | 11.5* | 1.6
